A number with no mark means an inactive call. No rule for the calls is given here.
Test system: HIV-1 nucleocapsid protein NCp7 (binding to TG oligonucleotide)
Test: HIV Nucleocapsid (AID 346);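 also: potency is for inhibitors that block NC binding and lower polarization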
Conditions: HIV-1 NC / fluorescein-TGTGTGTG probe, fluorescence polarization
Method in brief: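 Inhibition of nucleocapsid binding to single-stranded 5'-TGTGTGTG probe (10 nM) was measured by fluorescence polarization after 1 hr at room temperature with 100 nM protein under high-salt, zinc-containing, reducing conditions.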
Potency is read from the fitted curve at half-maximal effect.

Compound | Potency [µM]
FC(F)(F)c1ccccc1-c1ccc2ncnc(NCCN3CCOCC3)c2c1 | > 20
COC(=O)N1CCC2(CCCN(C(=O)Nc3cccc(C#N)c3)C2)CC1 | > 20
O=C(c1cnccn1)N1CCC2(CCCN(Cc3ccncc3)C2)CC1 | > 20
O=C(c1ccncc1)N1CCC2(CC1)CN(Cc1cc(C(F)(F)F)cc(C(F)(F)F)c1)C2 | > 20
COC(=O)N1CCC2(CC1)CN(C(=O)Nc1ccccc1)C2 | > 20
O=c1c(-c2ccccc2)nc2cnc(N3CCNCC3)nc2n1C1CC1 | > 20
COc1ccc(-c2nc3cnc(N4CCN(C)CC4)nc3n(C)c2=O)cc1 | > 20
COCCn1c(=O)c(CCc2ccccc2)nc2cnc(Oc3cccc(Cl)c3)nc21 | > 20
c1cncc(-c2nccc(NCc3cccs3)n2)c1 | > 20
CC(C)NC(=O)N1CCCC2(CCN(C(=O)c3ccncc3)CC2)C1 | > 20
Cc1nc2cnc(Oc3ccccc3)nc2n(C)c1=O | > 20
c1cncc(CNc2ccnc(-c3ccc4c(c3)OCO4)n2)c1 | > 20
COc1ccc(C(=O)N2CCC3(CCN(Cc4ccncc4)CC3)CC2)cc1 | > 20
CN(C)C(=O)c1ccc(-c2nc(N(C)C)c3ccccc3n2)cc1 | > 20
O=c1c(-c2ccccc2)nc2cnc(N3CCNCC3)nc2n1-c1ccccc1 | > 20
O=C(Nc1ccccc1)N1CC2(CCN(S(=O)(=O)c3ccccc3)CC2)C1 | > 20
COc1cccc(Cn2c(=O)c(-c3ccc(F)cc3)nc3cnc(N4CCOCC4)nc32)c1 | > 20
CS(=O)(=O)Nc1cccc(-c2cc(NCc3cccs3)ncn2)c1 | > 20
O=C(Oc1ccccc1)N1CCC2(CC1)CCN(c1ncccn1)CC2 | > 20
O=C(Oc1ccccc1)N1CCC2(CCCN(c3ccncc3)C2)CC1 | > 20
N#CCCn1c(=O)c(-c2ccc(Cl)cc2)nc2cnc(Oc3ccccc3)nc21 | > 20
CN(C)C(=O)c1ccc(-c2nccc(Nc3ccc(F)cc3)n2)cc1 | > 20
COCCn1c(=O)c(C)nc2cnc(N3CCN(C)CC3)nc21 | > 20
COc1ccc(-c2nc3cnc(N4CCN(C)CC4)nc3n(Cc3ccc(F)cc3)c2=O)cc1 | > 20
O=c1c(CCc2ccccc2)nc2cnc(N3CCOCC3)nc2n1Cc1cccs1 | > 20

Source: PubChem BioAssay (NCATS)
